TRHR enhancer-1: allosterically enhances the human TRH receptor; enhancement, % at 2 µM; AID 493056; hit rate 0.66% among 360,000; TRHR cells, fluo-8 calcium fluorescence, EC20 TRH enhancement; in the data active = enhancement above about 30%
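Enhancer read-out: after compound pinning and an initial kinetic agonist-mode read, an EC20 of TRH (10 nM final) was injected and fluo-8 calcium signal (Ex 480/Em 530) followed at 1 s/cycle for 100 cycles in TRHR-expressing cells.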
TRHR agonist-1: agonists of human TRH receptor | P34981 | TRHR cells, calcium flux fluo-8, FDSS agonist mode | activation, % at 2 µM | hit rate 0.18% among 360,000 | AID 493084; in the data active = activation above about 30%
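TRHR-expressing cells loaded with fluo-8 calcium dye; 23 nL library compound pin-transferred, kinetic FDSS fluorescence (Ex 480/Em 530) recorded about 180 s for agonist-induced calcium release, before a 10 nM TRH EC20 addition for potentiator mode.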
TRPML1 agonist: agonists of human TRPML1 channel. TRPML1-expressing cells, Ca2+ dye fluorescence, FDSS. activation, % (no concentration beside the values). hit rate 0.12% among 410,000; in the data active = activation above about 50%; inconclusive = mostly about 30% to 49%
Target sequence (Q9GZU1 whole entry, looked up): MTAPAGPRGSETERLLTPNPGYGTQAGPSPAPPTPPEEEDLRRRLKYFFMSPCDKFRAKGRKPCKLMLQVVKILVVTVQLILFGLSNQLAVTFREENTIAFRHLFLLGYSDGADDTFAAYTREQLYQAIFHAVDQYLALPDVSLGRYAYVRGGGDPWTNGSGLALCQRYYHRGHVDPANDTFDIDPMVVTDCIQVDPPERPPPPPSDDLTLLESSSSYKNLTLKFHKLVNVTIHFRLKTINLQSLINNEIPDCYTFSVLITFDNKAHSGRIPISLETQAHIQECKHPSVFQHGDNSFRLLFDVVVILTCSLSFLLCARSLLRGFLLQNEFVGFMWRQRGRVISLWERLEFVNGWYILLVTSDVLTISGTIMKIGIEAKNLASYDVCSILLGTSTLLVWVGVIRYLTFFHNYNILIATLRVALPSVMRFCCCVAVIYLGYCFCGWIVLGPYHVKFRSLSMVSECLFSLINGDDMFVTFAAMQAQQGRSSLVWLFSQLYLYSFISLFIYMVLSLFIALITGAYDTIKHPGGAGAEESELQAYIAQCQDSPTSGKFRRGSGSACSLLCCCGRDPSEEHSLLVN
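Tetracycline-induced TRPML1-DL cells are seeded and incubated overnight before loading with a no-wash Ca2+ dye and quencher. Agonist activity is taken from the 110 s fluorescence read following compound pin-transfer on an FDSS, before EC80 54-4 challenge.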
TRPML1 blocker: blocks the human TRPML1 channel | activity change, negative = inhibition, % (test concentration not listed) | TRPML1-inducible cells, Ca2+ dye fluorescence, FDSS; hits give low values; inhibition of EC80 agonist-evoked calcium signal | hit rate 0.02% among 390,000 | Q9GZU1; in the data active = activity change below about -50%; inconclusive = between about -30% and that limit;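 also: stimulus is agonist 54-4 at its EC80 concentration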
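TRPML1-DL cells, Tet-induced overnight (~16 h, 37 °C) at 1,500 cells/well, were loaded with Ca8 no-wash dye plus quencher for 45-90 min at room temperature. Compounds were pinned during FDSS kinetic reading; agonist 54-4 at EC80 (4 uM final) then added.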
TRHR enhancer-2: human TRH receptor allosteric enhancement confirmation. shares compounds with TRHR enhancer-1. TRH receptor cell assay, enhancer confirmation qHTS. activity change, negative = inhibition, % at 46.1 µM. 970 tested, under 10 active;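 also: compound effect scored on response to added TRH at EC20 of 10 nM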
TRHR agonist-2: confirmation of human TRH receptor agonists; Potency, µM (titrated, usually from 46.1 µM), hits mostly activators; TRHR-expressing cells, agonist activation read-out; shares compounds with TRHR enhancer-1; hit rate 8% among 970; also: nearly all actives have a fitted effect of over 75% in size
Numbers stand for hits; 0 = inactive; ? = inconclusive; - = no result given. Compounds with a hit are over-represented: about 0.81% of the library has one in this group of screens. Unless noted, calls follow the shape of the dose curve; as a rule, active = well fitted curve in the direction sought with a large enough effect; inconclusive = small, poorly fitted or top-dose-only effect, or another doubt; inactive = no such curve, though single readings can be large; an effect the other way counts as inactive or inconclusive.

SMILES	TRHR enhancer-1	TRHR agonist-1	TRPML1 agonist	TRPML1 blocker	TRHR enhancer-2	TRHR agonist-2
CN(C)c1ccc(/C=C/c2nc3ccccc3s2)cc1Cl	-	-	0	-	-	-
O=C(Cc1ccccc1)NC1CCN(Cc2ccccc2)CC1	61	0	0	0	0	0
Nn1c(SCc2cccc3ccccc23)nnc1-c1ccco1	50.0	0	0	0	0	0
CCC1CCCCN1Cc1c(O)ccc2c(=O)c(-c3ccccc3OC)coc12 (stereo not given)	-	-	0	0	-	-
CC(C)(C)n1ncc2c(=O)n(Cc3ccc(OC(F)(F)F)cc3)cnc21	-	-	0	0	-	-
Cc1ccc(C)c(NC(=O)c2ccc(CN3CC(=O)N4CCCCC4C3=O)cc2)c1 (stereo not given)	0	0	0	0	-	-
CC(NS(C)(=O)=O)C(c1cccs1)N1CCN(c2ccccc2)CC1 (stereo not given)	59.5	0	0	0	0	0
Cc1ccc(/C=N/NC(=O)Cn2cncn2)cc1	0	0	0	0	-	-
NC(N)=Nc1ccc(/C=C2\C=Cc3ccccc32)cc1	-	-	0	-	-	-
CSCCC(NC(=O)c1ccc(Cl)c([N+](=O)[O-])c1)C(=O)N1CCN(C/C=C/c2ccccc2)CC1 (stereo not given)	66.3	0	0	0	0	0
CC(NC(=S)NC(=O)c1ccccc1Br)c1ccccc1 (stereo not given)	46.6	0	0	0	0	0
CN1C(=O)/C(=C/c2coc3ccc(O)cc3c2=O)SC1=S	0	0	0	0	-	-
COc1ccc(NC(=O)CNC(=O)c2ccco2)cc1	0	0	0	0	-	-
O=C(C[N+]12CN3CN(CN(C3)C1)C2)c1ccc(I)cc1	-	-	0	-	-	-
COc1ccc(C2(C(=O)NC(C)C)CCCC2)cc1OC	52.2	0	0	0	0	0
CCOc1ccc(N=C2NC(=O)C(CC(=O)Nc3ccccc3)S2)cc1 (stereo not given)	0	0	0	0	-	-
CCOc1ccc(S(=O)(=O)Nc2cccc(C(=O)NCC3CCCO3)c2)cc1 (stereo not given)	46.9	0	0	0	0	0
COC(=O)c1cccc(NC(=O)CN2CCc3ccccc3C2)c1	71	0	0	0	0	0
O=C1c2ccccc2C(O)N1c1ccccc1 (stereo not given)	0	30.7	0	0	0	0
O=C(CC1SC(=Nc2ccc(O)cc2)NC1=O)Nc1ccccc1 (stereo not given)	53.1	0	0	?	0	0
CCn1cnc2c(Nc3cc(F)cc(F)c3)nc(C(=O)COc3c(F)c(F)cc(F)c3F)nc21	0	0	-	-	-	-
Cc1cc(OC(=O)c2cccs2)ccc1C(C)C	0	0	0	0	-	-
CC(=O)c1nnn(-c2nc(C#N)nc(N3CCOCC3)n2)c1C	-	-	0	-	-	-
C=CCn1cc(C(=O)N2CCN(C)CC2)c(=O)c2cc(S(=O)(=O)N(CC)CC)ccc21	52.8	0	0	0	0	0
Cc1cc(C)c(OCC(=O)Nc2ccc(S(=O)(=O)N3CCOCC3)cc2)c(C)c1	41	0	0	0	0	0
SMILES	TRHR enhancer-1	TRHR agonist-1	TRPML1 agonist	TRPML1 blocker	TRHR enhancer-2	TRHR agonist-2
Cc1cc(=O)oc2cc(OCC(=O)Nc3ccc(CN4CCOCC4)cc3)ccc12	0	0	0	0	-	-
CCOC(=O)Cc1nnc(NC(=O)COc2ccc(C)cc2)s1	41	0	0	0	?	0
CCC(NC(=O)Cc1c(C)c2ccc(OC)c(C)c2oc1=O)C(=O)NC(Cc1ccc(Cl)cc1)C(=O)O (stereo not given)	0	0	-	-	-	-
COc1c([N+](=O)[O-])ccc(N)c1N	-	-	0	-	-	-
COc1ccc(C2(C(N)=O)CCCCC2)cc1OC	0	0	0	0	-	-
CCO[C@H]1OC(C(=O)NC2CC2)=C[C@@H](C)[C@@H]1CCCO	44.1	0	0	0	0	0
COc1cc(CNC(C)C23CC4CC(CC(C4)C2)C3)ccc1OCC(=O)NC(C)(C)C (stereo not given)	0	43.3	0	0	0	?
O=C(C1=NN(c2ccccc2)C2C(=O)N(c3ccccc3)C(=O)C12)c1ccccc1 (stereo not given)	0	33	0	0	?	18µM
c1ccc(Nc2nc(N3CCNCC3)nc(N3CCOCC3)n2)cc1	0	0	0	0	-	-
O=C(C[n+]1c(Cl)cc(Cl)c2ccccc21)c1ccccc1	-	-	0	-	-	-
CCC(=O)Nc1ccc(S(=O)(=O)N2CCCCC2)cc1OC	44.3	0	0	0	0	0
COc1cc2c(cc1OC)C(c1cc(-c3cc(Cl)ccc3Cl)oc1C)=NCC2	-	-	0	-	-	-
